Only some compounds are listed: those with a hit (about 2.3% of all), similar ones and a draw of the others.
CHO-K1 Ca ag – counter-screen for M1 agonists: effect in parental CHO-K1 cells; Fluo-8 calcium fluorescence; scaled to maximal ATP response, vehicle zero; activation, % at 3 µM; 360,000 compounds, 0.48% hits; AID 602248, 2012; in the data active means activation above about 15%;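 further: untransfected CHO-K1 host cells lacking M1 receptor as counterscreen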
CHRM1 PAM – human M1 muscarinic receptor positive allosteric modulators, primary screen, CHO-K1 cells, Fluo-8 calcium fluorescence, 1536-well. Muscarinic acetylcholine receptor M1 (Homo sapiens), P11229. CHO-K1 hM1, ACh EC20; 0% = ACh EC20, 100% = maximal ACh. activation, % at 3 µM. 360,000 compounds, 0.088% hits; in the data active means activation above about 19%, passing the limit was not always enough
Target sequence (P11229 whole entry, looked up): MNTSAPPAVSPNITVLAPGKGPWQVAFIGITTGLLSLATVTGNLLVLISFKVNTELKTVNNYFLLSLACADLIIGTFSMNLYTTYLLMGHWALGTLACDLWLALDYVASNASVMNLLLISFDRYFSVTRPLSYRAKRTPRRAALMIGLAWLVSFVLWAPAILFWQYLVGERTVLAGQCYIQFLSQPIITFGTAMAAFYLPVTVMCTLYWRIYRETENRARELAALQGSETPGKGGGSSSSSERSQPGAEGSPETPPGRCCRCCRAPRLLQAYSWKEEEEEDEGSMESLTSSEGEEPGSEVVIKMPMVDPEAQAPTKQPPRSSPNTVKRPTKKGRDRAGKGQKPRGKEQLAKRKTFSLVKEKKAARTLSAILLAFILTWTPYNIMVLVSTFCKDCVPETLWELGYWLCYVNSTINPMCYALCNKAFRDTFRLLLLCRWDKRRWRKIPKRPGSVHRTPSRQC
M1 antag – human M1 muscarinic receptor antagonists, primary screen, CHO-K1 cells, Fluo-8 calcium fluorescence, 1536-well; 360,000 compounds, 1.3% hits; CHO-K1 hM1, ACh EC80 antagonist; Muscarinic acetylcholine receptor M1 (Homo sapiens), P11229; inhibition, % at 3 µM;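 active means percent inhibition above its own plate's cutoff, namely the mean of that plate's compound wells plus 3 SD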;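 further: peak over basal fluorescence ratio during 140 s after agonist addition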
CHO-K1 Ca antag – counter-screen for M1 antagonists: effect in parental CHO-K1 cells; ATP-induced calcium, Fluo-8 fluorescence; inhibition, % at 3 µM; 360,000 compounds, 0.6% hits; AID 602250;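 active means inhibition above a per-plate cutoff, the plate's mean sample inhibition plus 3 SD, cut at about 24% in these data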
CHO-K1 Ca PAM – nonselective calcium activators in parental CHO-K1 cells, primary screen, counter-screen for M1 PAM project, cell-based, Fluo-8 calcium fluorescence, full deck, 1536-well | ATP EC20; 0% at ATP EC20, 100% at ATP max | activation, % at 3 µM | 360,000 compounds, 0.02% hits;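 active means activation above the run cutoff, the mean activation of all test compounds plus 3 SD, cut at about 40% in these data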;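 further: peak over basal fluorescence ratio in a 140 s read after ATP addition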
CHRM1 agonist – human M1 muscarinic receptor agonists, primary screen, Fluo-8 calcium fluorescence, CHO-K1 cells, HTS. CHO-K1 hM1, agonist mode; 0% DMSO, 100% acetylcholine EC100. Muscarinic acetylcholine receptor M1 (Homo sapiens), P11229. AID 588814, 2011. 360,000 compounds, 0.33% hits. activation, % at 3 µM;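 active means activation above the run's mean compound activation plus 3 SD, cut at about 16% in these data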;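 further: peak over basal fluorescence ratio within a 140 s kinetic read after compound addition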
Each line names hits and unclear results; the compound was inactive in the other large screens.

C[C@@H]1CN([C@H](C)CO)C(=O)CCCn2nncc2CO[C@H]1CN(C)Cc1ccc(Oc2ccccc2)cc1	M1 antag 54
CN1C(=O)c2ccc(C(=O)Nc3ccc4c(c3)OCO4)cc2C1=O	CHO-K1 Ca antag 37
CCOc1ccc(NS(=O)(=O)c2ccc(C(=O)NC3CCC(O)CC3)cc2)cc1 (centres undefined)	none
Cc1c(NS(=O)(=O)c2cc(C(=O)N(C)Cc3ccccc3)ccc2Cl)c(=O)n(-c2ccccc2)n1C	none
Cc1ccc(S(=O)(=O)CC2CSc3nc(N)cc(=O)n32)cc1 (centres undefined)	none
O=C(N1CCc2[nH]c3ccccc3c2C1)C(F)(F)F	CHRM1 agonist 46
CC(C)(C)c1nc2c(Br)cc(Br)cc2c(=O)o1	none
Clc1ccc(OCc2nnc(SCCN3CCCCC3)n2Cc2ccco2)cc1	M1 antag 99
N#C/C(=C\c1ccc(O)cc1)C(=O)NCc1cccc(Cl)c1	CHO-K1 Ca ag 17, CHRM1 agonist 24
COc1ccc(CN2CCNC(=O)C2CC(=O)NCc2cnn(C)c2)cc1OC (centres undefined)	none
Cc1ccccc1NC(=O)CSc1nn2c(=O)c(C)nnc2s1	none
CCn1c(COc2ccc(=O)n(-c3ccccc3)n2)n[nH]c1=S	none
CC(=O)CCc1ccc(OCCCCN2CCC(Cc3ccccc3)CC2)cc1	M1 antag 60
Cc1ccc(C)c(S(=O)(=O)N2CCN(C(=O)c3n[nH]c(=O)c4ccccc34)CC2)c1	none
COc1ccccc1Oc1ccc2c(c1)C(=O)N(c1cccc3ncccc13)C2=O	CHO-K1 Ca antag 24
Fc1ccc(N2CCN(C(=S)NCc3ccco3)CC2)cc1	none
CC1(C)Cc2c(sc3nc(-c4cccs4)n(N)c(=O)c23)CO1	CHO-K1 Ca ag 16
COc1cccc(CCN2CCC(CNS(=O)(=O)c3cc(-c4cc(C)no4)ccc3C)CC2)c1	none
N#CCCN1CCN(C(=S)c2ccc(-c3ccc(Cl)cc3)o2)CC1	CHO-K1 Ca antag 26.6
CC(C)N1CCC(=O)NC1=O	none
COc1cc(NC(=O)COc2cc(O)c3c(c2)OC(C)(C)CC3=O)cc(OC)c1OC	CHO-K1 Ca ag 18.2, M1 antag 51.5, CHO-K1 Ca antag 36.8
Cc1cccc[n+]1CCCCCCCCCC[n+]1ccccc1C	none
O=C(CCCn1cncn1)N1CCCC(Nc2ccc(F)cc2)C1 (centres undefined)	none
CCOC(=O)c1cc(C)n(CCCN2CCOCC2)c1C	M1 antag 35
O=C1CC(c2ccccc2)CC(O)=C1C=NCCN1CCNCC1 (centres undefined)	M1 antag 25
CN(C)c1ccc(NC(=S)NC23CC4CC(CC(C4)C2)C3)cc1	none
CCOC(=O)c1c(NC(=O)Cn2nc(C(F)(F)F)cc2C)sc(C)c1C	none
CC(C)OC(=O)/C(C#N)=C\c1cccnc1	none
CC(NCc1ccc(S(N)(=O)=O)cc1)C(=O)NCc1ccccc1 (centres undefined)	none
O=C(Nc1ccc(C(O)c2ccccc2)cc1)[C@@H]1O[C@H](CO)[C@@H](O)[C@H]1O (some centres undefined)	none
O=C(Nc1ccc(F)cc1)NC1CCCCCCC1	none
COc1ccc(N2CC(C(=O)Nc3c4c(nn3-c3ccc(OC)cc3)CS(=O)(=O)C4)CC2=O)cc1 (centres undefined)	CHRM1 PAM 26
C=CCn1c(C(CCCC)CC(O)COCC(C)C)n[nH]c1=S (centres undefined)	none
NNC(=O)CS(=O)(=O)c1ccc(Cl)cc1	none
OC[C@H]1O[C@@H](O[C@@H]2[C@@H](CO)O[C@@](O)(CO)[C@H]2O)[C@H](O)[C@@H](O)[C@H]1O	CHO-K1 Ca antag 27
CCN(CC)S(=O)(=O)c1csc(C(=O)Nc2ccccn2)c1	CHO-K1 Ca antag 27
CSc1ccccc1OCc1cc(C(=O)N2CCSCC2)no1	none
COc1cccc(N2CCN(c3ccc4nnc(CCC(=O)Nc5ncccc5C)n4n3)CC2)c1	M1 antag 38
COc1ccc(OC)c(CCNC(=O)c2ccc(CS(=O)Cc3ccc(Cl)cc3)o2)c1 (centres undefined)	none
C[C@@H]1CN([C@@H](C)CO)C(=O)CCCn2nncc2CO[C@H]1CN(C)Cc1ccc(Oc2ccccc2)cc1	M1 antag 40
COc1ccc(C(=O)Nc2ccccc2N2CCN(C(=O)c3ccccc3)CC2)cc1Br	M1 antag 35
CCO[C@H]1OC(C(=O)N2CCOCC2)=C[C@@H](c2ccccc2)[C@@H]1CCCO	M1 antag 67
Cc1ccccc1NC(=O)N1CCCC(c2nc(-c3ccc(F)cc3)no2)C1 (centres undefined)	none
COc1ccc(NS(=O)(=O)c2cccc(NC(=O)c3ccc(Cl)nc3)c2)cc1	CHO-K1 Ca antag 43
O=C(N/N=C/c1cccs1)c1ccc2nc[nH]c2c1	M1 antag 35
O=[N+]([O-])c1ccc(NC(=S)NCCc2ccccc2)cc1	M1 antag 39
O=C(NC1CC2CCCC(C1)N2C(=S)Nc1ccccc1Cl)C1CC1 (centres undefined)	none
CCc1sc(C(=O)Nc2ncccc2O)cc1C	CHRM1 PAM 25
CCC1(c2ccccc2)NC(=O)N(CC(=O)NC2(C#N)CCCCC2)C1=O (centres undefined)	none
CC(=O)C1CCC2C3CCC4=CC(=O)CCC4(C)C3C(O)CC12C (centres undefined)	none
CCN(CC(=O)Nc1ccc(N2CCOCC2)cc1)C(=O)Cc1ccccc1	none
c1ccc(COc2ccc(OCCCN3CCCCC3)cc2)cc1	M1 antag 49.6
O=C(O)CC(C(=O)OCC1CCCO1)N1CCOCC1 (centres undefined)	none
CCc1ccc(OC(C)C(=O)Nc2ccc(S(=O)(=O)Nc3nccs3)cc2)cc1 (centres undefined)	CHRM1 agonist 16.8
CN(C)CC/C=C1/c2ccc(F)cc2Sc2ccc(Cl)cc21	M1 antag 100
CC1=C/C(=N\OS(=O)(=O)c2ccccc2)C(C)=CC1=O	M1 antag 32, CHO-K1 Ca antag 37
CC(=O)c1c(C)[nH]c(C(=O)CN2C(=O)NC(CCc3ccccc3)C2=O)c1C (centres undefined)	none
CC1CC(C)(C)OC(C[N+]2(C)CCCCC2)O1 (centres undefined)	M1 antag 35
